Hits are enriched below; roughly 1.6% of the tested compounds scored in any of these assays.
KCNQ2 block: blocks the rat KCNQ2 potassium channel; O88943; CHO-K1 KCNQ2, FluxOR thallium flux, 20 min; stronger effect = lower value; B-score at 10 µM; hit rate 1.1% among 310,000;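 active means fluorescence ratio B-score at most minus 3 library SDs, with starting brightness B-score within 2 library SDs, cut at about -5.5 in these data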
KCNQ2 pot: potentiators of rat KCNQ2 potassium channel. O88943. CHO-K1 KCNQ2, FluxOR thallium flux fluorescence; stronger effect = higher value. B-score at 10 µM. hit rate 0.54% among 310,000. AID 2239;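 active means fluorescence ratio B-score at least 3 SD of library B-scores, with initial fluorescence B-score within 3 of them, cut at about 5.3 in these data; same plate scores as AID 2156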;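 further: B-score of peak minus minimum over baseline fluorescence ratio after K+ and Tl+ stimulus; positive B-score means potentiation of KCNQ2 with more thallium influx and brighter signal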
KCNQ2 block conf: confirmation of rat KCNQ2 potassium channel inhibitors; shares compounds with KCNQ2 block; KCNQ2-expressing cells, thallium flux, inhibition; stronger effect = lower value; activity change, negative = inhibition, % at 10 µM; hit rate 57% among 1,000
KCNQ1 spec: selectivity of KCNQ2 inhibitors against human KCNQ1; shares compounds with KCNQ2 block; hit rate 15% among 1,000; KCNQ1-expressing cells, FluxOR thallium flux fluorescence; stronger effect = lower value; activity change, negative = inhibition, % at 10 µM; AID 493026;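 active means activity change at least 3 SD of negative controls below their mean in both duplicate wells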;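 further: CHO cells stably transfected with KCNQ1 and depolarized by potassium stimulus; peak minus minimum fluorescence over baseline after thallium addition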
Target sequence (P51787 whole entry, looked up): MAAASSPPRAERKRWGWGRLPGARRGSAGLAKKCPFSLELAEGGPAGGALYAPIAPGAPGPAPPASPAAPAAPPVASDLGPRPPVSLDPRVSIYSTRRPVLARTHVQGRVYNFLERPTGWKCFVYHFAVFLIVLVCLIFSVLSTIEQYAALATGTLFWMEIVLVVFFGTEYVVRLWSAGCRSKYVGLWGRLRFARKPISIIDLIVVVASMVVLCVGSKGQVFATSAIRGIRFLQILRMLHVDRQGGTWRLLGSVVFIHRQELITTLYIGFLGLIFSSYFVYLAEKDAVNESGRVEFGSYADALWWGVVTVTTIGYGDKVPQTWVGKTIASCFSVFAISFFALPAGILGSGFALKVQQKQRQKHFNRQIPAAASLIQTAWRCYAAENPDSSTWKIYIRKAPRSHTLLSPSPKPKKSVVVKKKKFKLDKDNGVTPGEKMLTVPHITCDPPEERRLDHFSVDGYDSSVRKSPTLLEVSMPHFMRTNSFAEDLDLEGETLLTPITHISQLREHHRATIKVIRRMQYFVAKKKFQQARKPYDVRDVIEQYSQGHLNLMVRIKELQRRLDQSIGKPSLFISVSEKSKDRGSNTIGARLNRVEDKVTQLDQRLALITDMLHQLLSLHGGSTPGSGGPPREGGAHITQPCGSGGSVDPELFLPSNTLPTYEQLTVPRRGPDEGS
CHO Tl ctr: counter-screen for KCNQ2 inhibitors: effect in parental CHO cells | AID 493029 | activity change, % at 10 µM | hit rate 14% among 1,000 | thallium flux counter-screen; stronger effect = lower value | shares compounds with KCNQ2 block
KCNQ2 inh confirm: confirmation of rat KCNQ2 potassium channel inhibitors. shares compounds with KCNQ2 block. KCNQ2-expressing cells, automated patch clamp current. calls only at 10 µM. hit rate 49% among 550. AID 588531
Each line names hits and unclear results; the compound was inactive in the other large screens (follow-up assays come after a bar, where shown). Unless noted, how the calls were made is not given here.

Cc1ccc(C)c(CN2CCC(CNC(=O)Nc3ccc(F)c(Cl)c3)CC2)c1	none
CCN(CCNC(=O)C1CCN(Cc2nc(-c3cccc(Cl)c3)oc2C)CC1)c1ccccc1	KCNQ2 block -12.4 | KCNQ2 block conf -26.5% | KCNQ1 spec inactive | CHO Tl ctr inactive | KCNQ2 inh confirm inactive
Cc1cccc(COCC(Cc2ccccc2)N2CCN(C(=O)c3cc(Cl)cc(Cl)c3)CCC2=O)c1 (stereo not given)	none (no result: KCNQ2 pot)
Cc1cccc(C)c1NC(=O)CN(C)C(=O)CN1C(=O)NC2(CCCC2)C1=O	none (no result: KCNQ2 pot)
O=C(COc1ccccc1-c1ccccc1)NCc1ccco1	KCNQ2 block -8.5 | KCNQ2 block conf inactive | KCNQ1 spec inactive | CHO Tl ctr inactive
CC(C)OC(=O)c1c(-c2ccc(C(C)C)cc2)csc1NC(=O)C1CCCO1 (stereo not given)	KCNQ2 block -7.22 | KCNQ2 block conf -32.0% | KCNQ1 spec inactive | CHO Tl ctr inactive | KCNQ2 inh confirm inactive
O=[N+]([O-])c1cccc2nc(-c3ccccc3)c(-c3ccccc3)nc12	KCNQ2 block -7.64 | KCNQ2 block conf -28.0% | KCNQ1 spec inactive | CHO Tl ctr inactive | KCNQ2 inh confirm inactive
CCOc1cccc(NC(=O)C2CC(=O)N(C)C(=Nc3ccccc3)S2)c1 (stereo not given)	none
Cn1c(NCc2c(O)ccc3ccccc23)nc2ccccc21	none (no result: KCNQ2 pot)
CCOC(=O)Cn1nc(-c2ccccc2)c2ccccc2c1=O	none
COc1ccc2cc(C(c3nnnn3CCc3ccccc3)N3CCCC(C)C3)c(=O)[nH]c2c1 (stereo not given)	KCNQ2 block -8.6 | KCNQ2 block conf -35% | KCNQ1 spec inactive | CHO Tl ctr inactive | KCNQ2 inh confirm active
CN(C)CCCNC(=O)c1ccc(-c2nc(-c3ccc(Cl)cc3)cs2)cc1	KCNQ2 block -12 | KCNQ2 block conf -22% | KCNQ1 spec inactive | CHO Tl ctr inactive | KCNQ2 inh confirm inactive
CC(C)c1ccc(/C=N/NC(=O)c2nnn(-c3nonc3N)c2CN(C)C2CCCCC2)cc1	none
CCOc1ccc(-c2cc(C(=O)Nc3ccc4c(c3)OCCO4)c3ccccc3n2)cc1	KCNQ2 block -9.14 | KCNQ2 block conf inactive | KCNQ1 spec inactive | CHO Tl ctr inactive
Cc1ccc(OCC(=O)NCCNC(=O)c2ccco2)cc1C	none
CCC1C(=NO)C(CC)C(c2ccccc2)NC1c1ccccc1 (stereo not given)	KCNQ2 block -9.42 | KCNQ2 block conf -39.0% | KCNQ1 spec inactive | CHO Tl ctr inactive | KCNQ2 inh confirm inactive
CCN(CC)c1ccc(NC(=O)c2ccc3c(c2)OCO3)cc1	none
Cc1cccc(NC(=O)N2CCC(C(=O)c3ccc(F)cc3)CC2)c1	none
CCc1ccc(C(C)NC(=O)/C(C#N)=C\c2cn[nH]c2-c2ccccc2)cc1 (stereo not given)	KCNQ2 block -9.06 | KCNQ2 block conf inactive | KCNQ1 spec inactive | CHO Tl ctr inactive
Cc1csc2nc(CSc3ccc(Cl)cc3)cn12	KCNQ2 block -10.7 | KCNQ2 block conf -37.5% | KCNQ1 spec -43.0% | CHO Tl ctr -35.0% | KCNQ2 inh confirm active
O=C(NCc1ccc(F)cc1)Nc1ccc(Cl)cc1	none
Cc1cccc(CC(=O)NC2CCN(C)CC2)c1	none (no result: KCNQ2 pot)
O=C(NCc1ccncc1)C(=O)Nc1nc(C23CC4CC(CC(C4)C2)C3)cs1	none
COc1ccc(Br)cc1C(=O)Nc1ccccc1-c1ccccc1	KCNQ2 block -9.33 | KCNQ2 block conf -15.0% | KCNQ1 spec inactive | CHO Tl ctr inactive | KCNQ2 inh confirm inactive
CCOc1cccc2cc(C(=O)NCc3ccccc3)c(=N)oc12	none (no result: KCNQ2 pot)
CC1CCN(C(=O)N2c3ccccc3Sc3ccccc32)CC1	none (no result: KCNQ2 pot)
Cc1ccc(N=C2CCCN2Cc2ccccc2)c(C#N)c1	KCNQ2 block -8.98 | KCNQ2 block conf -47.0% | KCNQ1 spec -43.0% | CHO Tl ctr -33.5% | KCNQ2 inh confirm active
CCc1nn(CC(=O)NCCCN(C)Cc2ccccc2)c(=O)c2cc3sc(C)cc3n12	none
CC1(C(=O)N/N=C/c2ccc3c(c2)OCO3)CC1(Br)Br (stereo not given)	none (no result: KCNQ2 pot)
O=C(Nc1ccccc1N1CCCC1)c1ccc(Cl)cc1Cl	none (no result: KCNQ2 pot)
CCOC(=O)c1c(C)nc2c(c1-c1ccccc1)C(=O)c1ccccc1-2	KCNQ2 block -12.1 | KCNQ2 block conf -29.5% | KCNQ1 spec inactive | CHO Tl ctr inactive | KCNQ2 inh confirm active
COc1cccc(-c2cc(C(=O)NC3CCCC3)c3ccccc3n2)c1	none (no result: KCNQ2 pot)
COc1ccc(Cl)cc1NC(=S)NCCc1ccc(F)cc1	KCNQ2 block -8.7 | KCNQ2 block conf -36% | KCNQ1 spec -34% | CHO Tl ctr -30% | KCNQ2 inh confirm active
c1ccc(C2=Nc3c(ccc4ccccc34)C(c3ccncc3)=NN2)cc1	KCNQ2 block -12 | KCNQ2 block conf -29% | KCNQ1 spec inactive | CHO Tl ctr inactive | KCNQ2 inh confirm active
O=C(c1cc(-c2ccccc2)nc2ccccc12)N1CCc2ccccc2C1	KCNQ2 block -7.82 | KCNQ2 block conf -28.5% | KCNQ1 spec inactive | CHO Tl ctr inactive | KCNQ2 inh confirm active
O=C(Cn1c(=O)c(=O)n(Cc2ccccc2)c2ccc(Cl)cc21)NCC1CCCO1 (stereo not given)	none (no result: KCNQ2 pot)
CCCCN(C)c1nc(-c2ccco2)c2c(c1C#N)CC(C)(C)OC2	KCNQ2 block -8.2 | KCNQ2 block conf inactive | KCNQ1 spec inactive | CHO Tl ctr inactive
COc1ccc(NC(=O)CN(C)C(=O)CCNS(=O)(=O)c2ccc(Br)cc2)cc1	none
Cc1ccc(C(CC(=O)c2ccc(Cl)cc2)C(=O)O)cc1 (stereo not given)	none (no result: KCNQ2 pot)
COCc1cc(CN(C)C(=O)c2oc3c(F)cccc3c2C)[nH]n1	none (no result: KCNQ2 pot)
COCCCN(C(=O)CSCc1c(C)noc1C)c1c(N)n(Cc2ccccc2)c(=O)[nH]c1=O	none
O=C(CSc1nc(-c2ccco2)cc(C(F)(F)F)n1)N1CCN(c2ccc(Cl)cc2)CC1	none
CCC(C)(C)n1nnnc1C(c1ccc(C)cc1)N(Cc1ccco1)Cc1cccs1 (stereo not given)	KCNQ2 block -9.93 | KCNQ2 block conf inactive | KCNQ1 spec inactive | CHO Tl ctr inactive
CC(=O)Nc1sc2c(c1C(c1ccccn1)N1CCCC1)CCCC2 (stereo not given)	none
CN(C)Cc1ccc(CNC(=O)COc2ccc3ccccc3c2)cc1	none
COCCNC(C(=O)Nc1cc(Cl)cc(Cl)c1)c1ccccc1 (stereo not given)	KCNQ2 block -8.1 | KCNQ2 block conf -30% | KCNQ1 spec inactive | CHO Tl ctr inactive | KCNQ2 inh confirm active
CCCc1nc(SCC(=O)Nc2ccccc2)c2c(=O)n(C)c(=O)n(C)c2n1	none
Cc1c(C(c2ccccc2Br)c2c(C)n(C)n(-c3ccccc3)c2=O)c(=O)n(-c2ccccc2)n1C	none
CC(=O)c1cccc(NC(=O)c2cc(-c3ccco3)nc3ccccc23)c1	none (no result: KCNQ2 pot)
O=C(CCN1CCc2ccccc2C1)c1ccc2c(c1)OCCO2	KCNQ2 block -8.33 | KCNQ2 block conf -15.5% | KCNQ1 spec inactive | CHO Tl ctr inactive | KCNQ2 inh confirm active
COc1cc(C(=O)Nc2ccccc2N2CCCCC2)cc(OC)c1OC	KCNQ2 block -7.39 | KCNQ2 block conf -39.0% | KCNQ1 spec -28.5% | CHO Tl ctr inactive | KCNQ2 inh confirm active
Cc1ccccc1OCC(O)CN(Cc1ccccc1O)C1CCCCC1 (stereo not given)	KCNQ2 block -7.41 | KCNQ2 block conf -28.5% | KCNQ1 spec inactive | CHO Tl ctr inactive | KCNQ2 inh confirm active

Assay outcomes: PubChem, Johns Hopkins Ion Channel Center
